Lassa entry: inhibitors of Lassa virus binding or entry into cells. 18,000 compounds, 4.1% hits. Potency, µM (doses to about 49.2 µM), usual class: inhibitors. Lassa virus pseudotyped entry inhibition, cell-based qHTS
Marburg entry: Marburg virus entry inhibition; Marburg virus pseudotype entry/binding inhibition, cell-based; 18,000 compounds, 6.5% hits; Potency, µM (doses to about 49.2 µM), actives largely listed as inhibitors
Hits are given with their value; 0 = inactive; ? = inconclusive; - = no result given; ! = a repeat was not active; [ ] = remark or other dose. Hits are enriched below; roughly 8.6% of the tested compounds scored in any of these assays. The call rests on the fitted dose curve; tested in HEK293 cells.

SMILES	Lassa entry	Marburg entry
Oc1ccc2[nH]cc(CCCCN3CC=C(c4ccccc4)CC3)c2c1	0	20µM
O=C(CCCN1CCC(n2c(=S)[nH]c3ccccc32)CC1)c1ccc(F)cc1	0	?
COc1ccc(N2C[C@H](Cc3ccccc3)[C@@H](CC(=O)Nc3ccccc3)C2=O)cc1	-	0
COCc1cc(O)c(O)c(O)c1-c1c(COC)cc(O)c(O)c1O	0	7.9µM
CN(C)CCC=C1c2ccccc2CCc2ccccc21	?	10µM
COc1ccc(CN2CCC3(CC2)c2ccccc2[C@@H](NC(=O)c2ccccc2OC)[C@@H]3O)cc1O	0	0
O=C1C=CC2=C3c4cc(O)c(O)cc4CC3(O)COC2=C1O (centres undefined)	0	3.16µM
CCC(=O)c1ccc(O)cc1	0	0
NCCc1cnc[nH]1	0	0
CC(=O)N[C@H]1C(O[C@@H]2O[C@H](C[C@@H](O)[C@H]3O[C@@H](N4CCC(=O)NC4=O)[C@H](O)[C@@H]3O)[C@H](O)[C@H](O)[C@H]2NC(=O)/C=C/CCCCCCCCCCC(C)C)OC(CO)[C@@H](O)[C@@H]1O (some centres undefined)	?	4.5µM
N#Cc1cccc(OCc2cn(CC(=O)c3ccc(O)cc3)nn2)c1	0	0
Cc1ccc(S(=O)(=O)/C=C/C#N)cc1	7.1µM	2.8µM
CC[C@H](O)C(C[C@H](C)N(C)C)(c1ccccc1)c1ccccc1	?	17.8µM
CC#C[C@H](C)[C@@H](OCOC)[C@H](C[C@H](C)Cc1cc(Br)cc(OCc2ccccc2)c1OC)OC	0[8.59 µM]	0[8.59 µM]
CC[C@@]1(O)C(=O)OCc2c1cc1n(c2=O)Cc2cc3ccccc3nc2-1	?	2.2µM
COc1cccc2c1C(=O)c1c(O)c3c(c(O)c1C2=O)C[C@@](O)(C(=O)CO)C[C@@H]3O[C@H]1C[C@H](N)[C@H](O[C@@H]2CCCCO2)[C@H](C)O1	1.1µM	1.3µM
Cc1cc(O)c2c(c1)C(=O)c1cccc(O)c1C2=O	0	0
NS(=O)(=O)c1ccc(-c2ccc3c(NC(=O)C4CC4)n[nH]c3c2)cc1	0	0
O=C1NC(=O)C(c2ccc(Cl)cc2)=C1Nc1ccc(Cl)c(C(=O)O)c1	0	?
CC(C)(C)c1cc(C=C(C#N)C#N)cc(C(C)(C)C)c1O	25.1µM	2.82µM
COc1ccc([C@]23Cc4cc(C#N)ccc4[C@H](O2)c2c(cc(-c4ccccc4)oc2=O)O3)cc1	0[8.59 µM]	0[8.59 µM]
CC[C@H]1OC(=O)C[C@@H](O)[C@H](C)[C@@H](O[C@@H]2O[C@H](C)[C@@H](O[C@H]3C[C@@](C)(O)[C@@H](O)[C@H](C)O3)[C@H](N(C)C)[C@H]2O)[C@@H](CC=O)C[C@@H](C)C(=O)/C=C/C(C)=C/[C@@H]1CO[C@@H]1O[C@H](C)[C@@H](O)[C@@H](OC)[C@H]1OC	0	0
CN(C)CCC=C1c2ccccc2C(C)(C)c2ccccc21	17.8µM	4.47µM
CCCNC(=O)OC[C@H]1O[C@H](CCON=C(C)CCN2CCCc3nc(C)c(C)cc32)C=C[C@H]1Oc1ccc(OC)cc1	0[8.59 µM]	?
COc1cc(C[C@@H]2NCCc3cc(O)c(O)cc32)cc(OC)c1OC	0	0
SMILES	Lassa entry	Marburg entry
COC(=O)C1=C(C)NC(C)=C(C(=O)OCCNCc2ccccc2)C1c1cccc([N+](=O)[O-])c1 (centres undefined)	?	11.2µM
CC(CCN1CCCc2nc(C)c(C)cc21)=NO[C@@H](C)CN1CCCCc2nc(C)c(C)cc21	0[8.59 µM]	0[8.59 µM]
CN(C(Cc1ccc(OS(=O)(=O)c2cccc3cnccc23)cc1)C(=O)N1CCN(c2ccccc2)CC1)S(=O)(=O)c1cccc2cnccc12 (centres undefined)	10µM	?
CN1C2CCC1CC(C(=O)OC(CO)c1ccccc1)C2 (centres undefined)	0	0
CSC[C@H]1CN(CCc2ccccc2)C(=O)[C@H]1CC(=O)Nc1ccc(Br)cc1	0	0
COC(=O)C1=C(C)N(Cc2ccccc2)C(=NCCCCO)NC1c1cccc(F)c1 (centres undefined)	-	0[8.59 µM]
COc1cccc(C(=O)NCc2nc(-c3cccc(NC(=O)c4ccoc4C)c3)oc2C)c1OC	18µM	?
C#CCN1C(=O)[C@]2(O[C@H](C)CC3=CCCC32)c2c(Br)cccc21 (some centres undefined)	0[8.59 µM]	0[8.59 µM]
Nc1nc(Cl)c2ncn(C3OC(CO)C(O)C3O)c2n1 (centres undefined)	0	0

Screening results deposited in PubChem by National Center for Advancing Translational Sciences (NCATS).
